D2 ag-1: HTS Assay for Allosteric Agonists of the Human D2 Dopamine Receptor: Primary Screen for Agonists; D(2) dopamine receptor (Homo sapiens), P14416; hit rate 0.53% among 340,000; HEK293 T-REx D2 cells, calcium flux agonist mode; activation, % at 2 µM;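 active means activation over 3 SD above normal in the single-dose calcium agonist read, cut at about 30% in these data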; further: 0% is about no effect
Target sequence (P14416 whole entry, looked up): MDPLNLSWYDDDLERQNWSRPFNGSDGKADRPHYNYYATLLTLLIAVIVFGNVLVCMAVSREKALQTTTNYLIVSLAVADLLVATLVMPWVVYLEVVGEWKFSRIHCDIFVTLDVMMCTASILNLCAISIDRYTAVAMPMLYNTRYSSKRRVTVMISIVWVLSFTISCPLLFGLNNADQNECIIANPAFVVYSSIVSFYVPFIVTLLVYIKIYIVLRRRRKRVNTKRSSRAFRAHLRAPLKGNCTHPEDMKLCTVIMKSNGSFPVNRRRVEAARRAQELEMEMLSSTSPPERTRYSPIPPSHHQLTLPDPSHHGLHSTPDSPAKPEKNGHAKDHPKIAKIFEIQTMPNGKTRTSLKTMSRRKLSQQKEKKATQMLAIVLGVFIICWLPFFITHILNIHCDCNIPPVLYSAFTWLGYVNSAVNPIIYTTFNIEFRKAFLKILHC
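HEK293 Trex D2 cells, tetracycline-induced, o/n 30 C 5% CO2; no-wash Ca dye, RT 30–90 min; 10-cycle baseline, 23 nl cpd added, kinetic Ca read 180 s; agonist hits = positive Ca response.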
D2 PAM-1: HTS Assay for Positive Allosteric Modulators of the Human D2 Dopamine Receptor: Primary Screen for Potentiators; HEK293 T-REx D2, calcium flux, EC20 dopamine potentiation; potentiation, % at 10 µM; hit rate 0.34% among 340,000;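 active means potentiation over 3 SD above the plate norm, cut at about 30% in these data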; further: 0% is about no effect
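Cells plated with tetracycline inducer and held overnight at 30 C; calcium dye loaded 30–90 min at room temperature; baseline taken, compound added and read 180 s; EC20 dopamine then added and read 180 s.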
D2 ag-2: Beta-Arrestin HTS for Positive Allosteric Modulators of the Human D2 Dopamine Receptor: Agonists | D(2) dopamine receptor (Homo sapiens), P14416 | DiscoveRx PathHunter D2 beta-arrestin, luminescence, 90 min; 100% = 57 uM dopamine signal | activation, % (concentration not given with the values) | hit rate 0.084% among 360,000; in the data active means activation above about 40%; inconclusive means between about 15% and that limit
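Agonist mode: compounds alone added to overnight-plated D2 PathHunter cells for 90 min at 37 C, with 57 uM final dopamine (EC100) defining full response. Beta-arrestin recruitment detected by chemiluminescent reagent, read after 1 h at ambient temperature.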
D2 PAM-2: Beta-Arrestin HTS for Positive Allosteric Modulators of the Human D2 Dopamine Receptor: Potentiators | hit rate 0.23% among 360,000 | DiscoveRx D2 beta-arrestin cells, luminescence, 90 min; 100% = 57 uM dopamine signal | potentiation, % (concentration not given with the values); in the data active means potentiation above about 50%; inconclusive means mostly about 30% to 49%
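PathHunter beta-arrestin assay in DiscoveRx D2 cells. Compounds were added with an EC20 of dopamine (50 nM final) for 90 min at 37 deg C. Luminescence was read 1 h after detection reagent, with 57 uM dopamine as the EC100 control.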
D2 antagonist: HTS Assay for Allosteric Antagonists of the Human D2 Dopamine Receptor: Primary Screen for Antagonists; D(2) dopamine receptor (Homo sapiens), P14416; HEK293 TREx D2 cells, calcium flux, dopamine EC80; inhibition, % at 10 µM; hit rate 2% among 340,000; AID 485344, 2010; in the data active means inhibition above about 30%; inactive means below that, where a call was filed; further: 0% is about no effect
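In this primary screen, negative modulation is detected by tracking calcium flux after an EC80 dopamine challenge in inducible HEK293 T-REx D2 cells preexposed to test compound for 180 s.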
* marks the source's active call; other numbers are inactive results; ? = inconclusive; . = no result shown; ! = a repeat was not active. Most compounds without a hit are left out; they make up all but 2.4% or so of the library.

SMILES	D2 ag-1	D2 PAM-1	D2 ag-2	D2 PAM-2	D2 antagonist
Cc1ccc(-n2nc(C)c3c2NC(=O)CSC3c2ccc(O)cc2)cc1Cl (stereo not given)	-1.5	8.4	.	.	.
O=C(Nc1ccccc1C(F)(F)F)c1cccn(Cc2ccccc2)c1=O	0.6	5.5	.	.	.
NCCc1c[nH]c2ccc(C(N)=O)cc12	3.2	-7.6	-6.1	-1.5	10.6
CN1/C(=C\C=C2C(=O)NC(=S)NC2=O)C(C)(C)c2ccccc21	127.6*	7.2	-1.7	7.4	30.6*
Cn1c(=O)n(C)c2cc(CNCCc3ccccc3F)ccc21	2.1	-7.8	.	.	.
COC(=O)C1=C(c2ccc(C(C)=O)cc2)C[C@@H]2CC[C@H]1N2C	-0.1	-6.0	-1.2	-8.4	-8.6
Cc1ccccc1NC1=NCCCS1	0.5	5.7	-0.5	-11.0	-21.8
CN(C)P1(N(C)C)=Nc2c(c(N)nn2C)C(c2ccccc2)=N1	-1.6	-4.5	0.7	1.0	31.5*
CC1OC(C[N+](C)(C)C)CC1O (stereo not given)	0.2	4.1	-1.2	-1.2	-14.9
CSc1ncc(CN2CCCC(C(=O)c3ccccc3SC)C2)cn1 (stereo not given)	-1.4	-15.3	-4.9	-33.6	5.1
O=C(Nc1ccc(F)c([N+](=O)[O-])c1)c1cccn(Cc2ccccc2)c1=O	1.3	10.0	.	.	.
O=C(COc1ccc(Br)cc1)Nc1ccc(Cl)cc1C(=O)c1ccccc1	-0.6	4.0	.	.	.
O=[N+]([O-])c1ccc(NCc2ccccc2)c2nonc12	135.2*	-20.6	4.7	3.5	44.0*
COc1ccc(-c2nc(CN3C(=O)CN=C(c4ccccc4Cl)c4cc(Cl)ccc43)c(C)o2)cc1OC	7.0	-3.2	.	.	.
O=C(Nc1ccc(F)c(Cl)c1)N(Cc1ccc2c(c1)OCO2)C1CCN(Cc2ccccc2)CC1	0.8	-3.8	.	.	.
Cc1cc(O)c(CN2CC=C(c3ccccc3)CC2)cc1C(C)C	0.5	-25.7	-3.4	-16.2	74.6*
C[C@@H]1C[C@H]2OC(=O)C3(CO3)[C@H]2[C@H](O)[C@]2(C)C(=O)C3OC3[C@@H]12 (stereo not given in full)	0.0	15.1	.	.	41.1*
C[n+]1c(-c2ccccc2)c2cc(N)ccc2c2ccc(N)cc21	5.4	-6.3	7.3	24.9	-11.2
O=C(COc1ccccc1[N+](=O)[O-])N1CCN(CCc2ccncc2)CC1	1.4	-7.8	.	.	.
CCN(CC)c1ccc(/C=C/[N+](=O)[O-])cc1	57.2*	-7.2	-3.5	4.2	1.3
COc1ccc(C[C@@H]2c3cc(O)c(OC)cc3CCN2C)cc1O	0.1	-17.7	-1.2	-26.4	51.9*
CCCc1nc(SC)ncc1C(=O)Nc1ccc(Cl)cc1C(=O)c1ccccc1	-0.7	.	.	.	.
O=C1c2ccccc2C(=O)N1Cc1nc2ccccc2c(=O)n1-c1ccccn1	0.5	5.3	1.9	1.6	31.2*
CCN1CC=C(c2c[nH]c3ccccc23)CC1	0.5	-21.0	-2.6	-38.0	82.7*
Cc1ccccc1Cn1cccc(C(=O)Nc2cc(Cl)ccc2C#N)c1=O	.	-11.6	.	.	.
SMILES	D2 ag-1	D2 PAM-1	D2 ag-2	D2 PAM-2	D2 antagonist
CN1CCN(c2ccc([N+](=O)[O-])c(N)c2)CC1	0.0	-10.4	-4.8	-18.6	-1.1
CCNC(=O)NC(=O)C(C)OC(=O)c1c(C)nn(Cc2ccccc2Cl)c1Cl (stereo not given)	-1.2	-5.0	0.5	-9.7	5.3
COc1ccc2[nH]cc(CCNCc3cccnc3)c2c1	0.0	-12.5	3.1	-1.2	-7.7
CCOC(=O)CC1=C(C(=O)OCC)C2(C(=O)Nc3ccccc32)C(C#N)=C(N)O1 (stereo not given)	-0.5	-6.0	11.9	75.2*	10.1
COc1ccc2ccc(O)c(CN3CC=C(c4ccccc4)CC3)c2c1	17.2	-17.2	-1.8	-4.0	18.6
COc1ccc(OCC(=O)N2CCN(Cc3ccc4c(c3)OCO4)CC2)cc1	-0.2	6.0	-1.2	-17.8	-5.7
O=C(c1ccc2c(=O)n(Cc3ccc4c(c3)OCO4)c(=S)[nH]c2c1)N1CCC2(CC1)OCCO2	0.1	6.4	-0.8	-10.1	43.9*
C=CCn1c(O)c(C(C)=NCCN2CCOCC2)c(=O)[nH]c1=O	0.9	-4.5	1.2	-3.5	39.5*
COc1ccc(C(=O)N2CCCC2=O)cc1	1.4	4.8	-4.3	-6.3	39.8*
O=[N+]([O-])c1cccc(CN2CC=C(c3ccc(F)cc3)CC2)c1	-1.7	-20.8	-3.9	-4.3	72.6*
CCn1c(O)c(C=Nc2ccc(N3CCOCC3)cc2)c(=O)n(CC)c1=S	35.5*	-1.7	0.2	12.1	13.5
CC(C)(C)NC(=O)C1CC2CCCCC2CN1 (stereo not given)	0.5	3.2	-4.8	0.6	64.2*
Cc1ccc(Cn2cccc(C(=O)Nc3cc([N+](=O)[O-])ccc3C)c2=O)cc1	-2.3	-6.5	.	.	.
CN1CC(C(=O)c2ccc(F)cc2)C(c2ccc(F)cc2)C1 (stereo not given)	0.6	-46.2	-7.9	-28.5	99.9*
Cc1ccc(OCC(=O)N2CCN(Cc3ccc(F)cc3)CC2)cc1	-2.1	-16.2	.	.	.
CN1CCN(c2nc(N)c(Br)c(Cl)n2)CC1	1.1	-17.4	-2.5	-54.1	68.6*
COc1ccc(-n2c(/C=C\c3ccccc3F)nc3ccccc3c2=O)cc1OC	-0.3	-7.2	.	.	.
O=c1[nH]c2ccccc2n1CCCN1CCC(n2c(=O)[nH]c3cc(Cl)ccc32)CC1	.	.	.	.	97.4*
O=c1[nH]c2ccccc2n1C1CCN(C(CCc2ccccc2)c2nnnn2-c2ccc3c(c2)OCCO3)CC1 (stereo not given)	.	.	11.3	58.1*	.
O=C1NC(=S)NC(=O)C1=Cc1cccc2cc3ccccc3cc12	0.5	10.2	-9.6	-60.0	9.2
CC1CN=C(NCc2ccc(F)cc2)S1 (stereo not given)	37.3*	-6.6	-2.4	-4.9	4.5
C[N+](C)(C)CCOC(=O)CBr	-0.1	6.7	-5.6	-5.4	-9.9
CC1(C)OC(c2ccccc2)=C/C(=C/C=C2C(=O)NC(=S)NC2=O)O1	9.3	1.1	9.5	4.0	63.0*
c1ccc2c(CN3CCN(C4CCCCC4)CC3)c[nH]c2c1	-0.2	-9.7	-0.6	-18.5	-10.1
CN1C(=O)CN=C(c2ccc(Cl)cc2)c2cc(Cl)ccc21	-1.0	7.2	-1.9	0.3	34.3*
CCOc1ccc(CN(CCc2ccc3c(c2)OCO3)Cc2cc(OC)ccc2O)cc1	-0.4	-6.8	.	.	.
Cc1ccccc1-n1nc(C)c2c1NC(=O)CSC2c1ccccc1C(F)(F)F (stereo not given)	-1.3	-0.6	.	.	.
CC(C)c1ccc(NC(=O)CN2C(=O)CN=C(c3ccccc3)c3ccccc32)cc1	0.4	1.7	.	.	.
Cc1ccsc1C(=O)C1CCCN(Cc2cccc(OCCO)c2)C1 (stereo not given)	-0.3	-23.3	-0.8	-16.6	51.9*
